Measurements reported in PubChem BioAssay (Tox21).
Records with an inconclusive call do not appear. Activity calls are given as the source filed them. Unless noted, calls follow the shape of the dose curve; as a rule, active = well fitted curve in the direction sought with a large enough effect in the repeat runs; inconclusive = weak or mixed curves; inactive = no such curve, though single readings can be large; an effect the other way counts as inactive or inconclusive. Positions of bridges follow the written chain, without caps; N, C: chain ends. Non-standard residues stand in square brackets, D forms with d. Residues, ends and D or L forms follow the SMILES beside them. hArg = N=C(N)NCCCC[C@H](N)C(=O)O; Mpa = O=C(O)CCS

Tests used:
[1] = qHTS assay to identify small molecule antagonists of the glucocorticoid receptor (GR) signaling pathway - cell viability counter screen (AID 720693); also: nearly all actives have a fitted effect of over 55% in size
[2] = qHTS assay for identifying genotoxic compounds that show differential cytotoxicity against isogenic chicken DT40 cell lines with known DNA damage response pathways - wild type cell line (AID 743012); also: nearly all actives have a fitted effect of over 60% in size
In short: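 Using parental DT40 (300 cells/well), compounds delivered in DMSO incubate 40 h at 37 C/5% CO2. CellTiter-Glo reagent then stands 30 min at room temperature, and luminescence gives cell viability.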

[3] = qHTS assay for identifying genotoxic compounds that show differential cytotoxicity against isogenic chicken DT40 cell lines with known DNA damage response pathways - Rev3 mutant cell line (AID 743014); also: nearly all actives have a fitted effect of over 55% in size
[4] = qHTS assay for identifying genotoxic compounds that show differential cytotoxicity against isogenic chicken DT40 cell lines with known DNA damage response pathways - Rad54/Ku70 mutant cell line (AID 743015); also: nearly all actives have a fitted effect of over 60% in size
[5] = qHTS assay to identify small molecule antagonists of the androgen receptor (AR) signaling pathway - cell viability counter screen (AID 743033; also: nearly all actives have a fitted effect of over 45% in size)
[6] = qHTS assay to identify small molecule antagonists of the thyroid receptor (TR) signaling pathway - cell viability counter screen (AID 743064); also: nearly all actives have a fitted effect of over 50% in size
In short: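 Fluorescence from CellTiter-Fluor, added after 23.5 h exposure at 37 °C, reported viability of GH3.TRE-Luc cells co-treated with compound and 1 nM T3. Measured in the same wells as the luciferase TR readout.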

[7] = qHTS assay to identify small molecule antagonists of the thyroid receptor (TR) signaling pathway (AID 743065); also: series mostly up to about 70 µM; nearly all actives have a fitted effect of over 55% in size
In short: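 Antagonism measured as loss of luciferase signal in GH3 cells stably carrying a TRE-luciferase reporter, co-treated with compound and T3 (1 nM final) for 23.5 h at 37 C. Viability was read in the same well by CellTiter-Fluor.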

[8] = system: thyroid hormone receptor (rat, GH3 cells); experiment: qHTS assay to identify small molecule agonists of the thyroid receptor (TR) signaling pathway (AID 743066; calls by dose curve)
[9] = qHTS assay to identify small molecule antagonists of the estrogen receptor alpha (ER-alpha) signaling pathway - cell viability counter screen (AID 743074; calls by dose curve;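 also: HEK293 cells carrying ER-alpha-UAS-bla reporter stimulated with 17beta-estradiol; nearly all actives have a fitted effect of over 45% in size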)
[10] = qHTS assay to identify small molecule antagonists of the estrogen receptor alpha (ER-alpha) signaling pathway using the BG1 cell line - cell viability counter screen (AID 743081);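 also: compound given together with 17beta-estradiol as the ER stimulus; series mostly up to about 70 µM; nearly all actives have a fitted effect of over 45% in size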
[11] = biological target: Aromatase (Homo sapiens) (UniProt P11511); experiment: qHTS assay to identify aromatase inhibitors (AID 743083); also: series mostly up to about 70 µM; nearly all actives have a fitted effect of over 55% in size
[12] = qHTS assay to identify aromatase inhibitors - cell viability counter screen (AID 743084)
[13] = qHTS assay to identify small molecule antagonists of the androgen receptor (AR) signaling pathway using the MDA cell line - cell viability counter screen (AID 743041; also: nearly all actives have a fitted effect of over 45% in size)
In short: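 R1881-driven MDA-kb2 AR-luc cells, 3,000/well, were dosed with library compounds for 16 h; cell health came from CellTiter-Fluor fluorescence in the reporter wells.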

[14] = biological target: Estrogen receptor (Homo sapiens) (UniProt P03372); experiment: qHTS assay to identify small molecule antagonists of the estrogen receptor alpha (ER-alpha) signaling pathway (AID 743069; active = well fitted curve in the direction sought with a large enough effect in the signal ratio in the repeat runs, not every such curve was filed as active; the % refers to the signal ratio)
In short: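 Compound effects are measured against 17beta-estradiol stimulation in HEK293 cells with a UAS-controlled beta-lactamase reporter for ER-alpha. Exposure lasts 18 hr at 37C; LiveBLAzer B/G FRET substrate follows for 2 hr at room temperature.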

[15] = biological target: Estrogen receptor (Homo sapiens) (UniProt P03372); experiment: qHTS assay to identify small molecule agonists of the estrogen receptor alpha (ER-alpha) signaling pathway (AID 743075; calls by dose curve)
[16] = biological target: Estrogen receptor (Homo sapiens) (UniProt P03372); experiment: qHTS assay to identify small molecule agonists of the estrogen receptor alpha (ER-alpha) signaling pathway using the BG1 cell line (AID 743079); also: nearly all actives have a fitted effect of over 20% in size
[17] = qHTS assay to identify small molecule antagonists of the estrogen receptor alpha (ER-alpha) signaling pathway using the BG1 cell line (AID 743080; calls by dose curve;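 also: BG1 cells stimulated with 17beta-estradiol alongside compound; series mostly up to about 70 µM; nearly all actives have a fitted effect of over 25% in size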)
In short: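 BG1-Luc-4E2 cells (endogenous full-length ER-alpha, 4xERE luciferase) hormone-starved 5 days in charcoal-stripped FBS, plated 4,000/well for 24 h, then compound plus 17beta-estradiol for 21.5 h at 37 C; ONE-Glo luminescence read.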

[18] = biological target: Androgen receptor (Homo sapiens) (UniProt P10275); experiment: qHTS assay to identify small molecule agonists of the androgen receptor (AR) signaling pathway (AID 743036; active = well fitted activation curve with a large enough effect in the signal ratio in the repeat runs, with a control signal flat, not every such curve was filed as active; the % refers to the signal ratio)
In short: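 Fluorescence from a beta-lactamase FRET substrate served as read-out in AR-UAS-bla GripTite HEK293 cells. Cells were treated with DMSO-dissolved compounds for 16 h at 37C, then with LiveBLAzer B/G substrate for 2 h at room temperature.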

[19] = biological target: Androgen receptor (Homo sapiens) (UniProt P10275); experiment: qHTS assay to identify small molecule agonists of the androgen receptor (AR) signaling pathway using the MDA cell line (AID 743040; also: nearly all actives have a fitted effect of over 20% in size)
In short: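 After a 5 h incubation at 37C and 0% CO2, MDA-kb2 reporter cells were dosed with compounds in DMSO and kept 16 h under the same conditions. Luciferase activity was then read as luminescence with ONE-Glo.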

[20] = biological target: Androgen receptor (Homo sapiens) (UniProt P10275); experiment: qHTS assay to identify small molecule antagonists of the androgen receptor (AR) signaling pathway using the MDA cell line (AID 743042; also: nearly all actives have a fitted effect of over 55% in size)
In short: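 Antagonist mode: compounds plus R1881 agonist added to MDA-kb2 AR-luc cells, incubated 16 h at 37C. Luciferase reporter luminescence quantified, with multiplexed CellTiter-Fluor readout for cell viability.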

Measured: Potency

Sequence of Estrogen receptor (Homo sapiens) (P03372 whole entry, looked up): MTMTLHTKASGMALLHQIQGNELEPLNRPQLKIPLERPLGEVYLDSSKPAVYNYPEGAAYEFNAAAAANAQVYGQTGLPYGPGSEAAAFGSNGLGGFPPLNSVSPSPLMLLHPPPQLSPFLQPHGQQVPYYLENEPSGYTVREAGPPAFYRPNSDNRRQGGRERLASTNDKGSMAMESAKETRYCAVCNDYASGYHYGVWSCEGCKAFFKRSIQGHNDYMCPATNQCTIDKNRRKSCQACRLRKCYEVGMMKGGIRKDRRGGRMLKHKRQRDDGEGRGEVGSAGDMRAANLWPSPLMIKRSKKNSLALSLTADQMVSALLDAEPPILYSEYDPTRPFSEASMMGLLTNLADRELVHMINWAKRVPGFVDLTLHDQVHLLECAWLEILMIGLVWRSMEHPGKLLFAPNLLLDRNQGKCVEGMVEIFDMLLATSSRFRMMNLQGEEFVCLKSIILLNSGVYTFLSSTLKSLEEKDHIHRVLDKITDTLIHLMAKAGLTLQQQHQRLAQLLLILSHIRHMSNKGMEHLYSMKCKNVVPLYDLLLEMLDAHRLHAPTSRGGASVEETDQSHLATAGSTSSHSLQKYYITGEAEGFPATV
Sequence of Aromatase (Homo sapiens) (P11511 whole entry, looked up): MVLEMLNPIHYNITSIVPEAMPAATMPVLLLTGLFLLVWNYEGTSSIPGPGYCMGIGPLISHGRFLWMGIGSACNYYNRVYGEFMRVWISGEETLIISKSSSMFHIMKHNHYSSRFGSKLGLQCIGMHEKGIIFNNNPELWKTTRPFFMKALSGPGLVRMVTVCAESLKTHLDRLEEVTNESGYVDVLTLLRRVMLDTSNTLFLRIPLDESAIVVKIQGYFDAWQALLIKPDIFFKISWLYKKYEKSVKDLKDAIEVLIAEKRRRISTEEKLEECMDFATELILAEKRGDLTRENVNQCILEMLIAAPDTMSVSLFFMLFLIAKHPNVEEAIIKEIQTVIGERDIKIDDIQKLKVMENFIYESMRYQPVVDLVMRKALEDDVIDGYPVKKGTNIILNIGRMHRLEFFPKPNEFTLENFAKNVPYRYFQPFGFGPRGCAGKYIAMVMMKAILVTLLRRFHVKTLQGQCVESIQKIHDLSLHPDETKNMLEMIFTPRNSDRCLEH
Sequence of Androgen receptor (Homo sapiens) (P10275 whole entry, looked up): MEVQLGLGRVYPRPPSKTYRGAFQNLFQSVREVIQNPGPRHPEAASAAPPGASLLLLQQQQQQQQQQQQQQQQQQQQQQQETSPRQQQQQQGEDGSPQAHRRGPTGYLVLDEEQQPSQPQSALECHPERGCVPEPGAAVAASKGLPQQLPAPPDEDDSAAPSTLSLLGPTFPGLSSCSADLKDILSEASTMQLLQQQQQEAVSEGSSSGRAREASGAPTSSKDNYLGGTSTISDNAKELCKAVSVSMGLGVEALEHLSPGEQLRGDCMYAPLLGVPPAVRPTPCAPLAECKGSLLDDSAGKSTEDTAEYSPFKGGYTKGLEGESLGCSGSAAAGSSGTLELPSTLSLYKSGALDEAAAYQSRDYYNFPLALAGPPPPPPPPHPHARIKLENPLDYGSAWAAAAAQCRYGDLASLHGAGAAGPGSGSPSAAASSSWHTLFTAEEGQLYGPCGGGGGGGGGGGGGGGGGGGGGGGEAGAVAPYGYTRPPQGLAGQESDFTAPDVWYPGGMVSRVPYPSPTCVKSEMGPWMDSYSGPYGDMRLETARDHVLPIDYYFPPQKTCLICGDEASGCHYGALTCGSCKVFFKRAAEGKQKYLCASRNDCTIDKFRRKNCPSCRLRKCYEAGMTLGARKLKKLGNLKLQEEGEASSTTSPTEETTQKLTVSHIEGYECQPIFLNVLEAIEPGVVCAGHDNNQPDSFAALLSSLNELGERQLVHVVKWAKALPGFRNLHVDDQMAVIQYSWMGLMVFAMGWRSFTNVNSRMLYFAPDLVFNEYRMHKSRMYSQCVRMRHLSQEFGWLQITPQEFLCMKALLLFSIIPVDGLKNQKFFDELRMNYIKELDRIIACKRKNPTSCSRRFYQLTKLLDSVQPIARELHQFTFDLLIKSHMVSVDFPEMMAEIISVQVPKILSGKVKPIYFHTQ

C=Cc1ccc(C(C)(C)C)cc1
inactive: [1] | [2] | [3] | [4] | [5] | [6] | [7] | [8] | [9] | [10] | [11] | [12]

O=Cc1cc2ccccc2o1
inactive: [1] | [2] | [3] | [4] | [5] | [13] | [6] | [9] | [10] | [11] | [12]

Cc1c(Cl)cccc1Cl
inactive: [1] | [2] | [3] | [4] | [13] | [6] | [7] | [8] | [14] | [9] | [15] | [16] | [17] | [10] | [11] | [12]

CC(=O)O[C@H]1C[C@@H]2CC[C@@]1(C)C2(C)C
inactive: [1] | [2] | [3] | [4] | [18] | [19] | [13] | [20] | [6] | [9] | [10] | [11] | [12]

CCO
inactive: [1] | [2] | [3] | [4] | [19] | [13] | [20] | [6] | [7] | [8] | [9] | [15] | [16] | [17] | [10] | [11] | [12]

CCCSSCCC
inactive: [1] | [2] | [3] | [4] | [13] | [6] | [7] | [8] | [14] | [9] | [15] | [16] | [17] | [10] | [11] | [12]

CC(C)Cn1cnc2c1c(=O)n(C)c(=O)n2C
inactive: [1] | [2] | [3] | [4] | [13] | [6] | [7] | [8] | [14] | [9] | [15] | [16] | [17] | [10] | [11] | [12]

Cn1nnc2c(C(N)=O)ncn2c1=O
inactive: [1] | [2] | [3] | [4] | [13] | [6] | [7] | [8] | [14] | [9] | [15] | [16] | [17] | [10] | [11] | [12]

NCCOCCN
inactive: [1] | [2] | [3] | [4] | [13] | [6] | [7] | [8] | [14] | [9] | [15] | [16] | [17] | [10] | [11] | [12]

CO[C@@]1(NC(=O)Cc2cccs2)C(=O)N2C(C(=O)O)=C(COC(N)=O)CS[C@@H]21
inactive: [1] | [2] | [3] | [4] | [13] | [6] | [7] | [8] | [14] | [9] | [15] | [16] | [17] | [10] | [11] | [12]

C=CC/C=C/C
inactive: [1] | [2] | [3] | [4] | [13] | [6] | [7] | [8] | [14] | [9] | [15] | [17] | [10] | [11] | [12]

NC(=O)[C@@H]1CSSCCC(=O)N[C@@H](CCCCN=C(N)N)C(=O)NCC(=O)N[C@@H](CC(=O)O)C(=O)N[C@@H](Cc2c[nH]c3ccccc23)C(=O)N2CCC[C@H]2C(=O)N1 ([Mpa][hArg]GDWPC-NH2; disulfide 1-7)
inactive: [1] | [2] | [3] | [4] | [13] | [6] | [7] | [8] | [14] | [9] | [17] | [10] | [11] | [12]

CC(=O)C(C)O (stereo not drawn)
inactive: [1] | [2] | [3] | [4] | [5] | [13] | [6] | [9] | [10] | [11] | [12]

Cc1cc(-c2ccccc2)nnc1NCCN1CCOCC1
inactive: [1] | [2] | [3] | [4] | [13] | [6] | [7] | [8] | [14] | [9] | [15] | [17] | [10] | [11] | [12]

C#CCN[C@@H]1CCc2ccccc21
inactive: [1] | [2] | [3] | [4] | [18] | [19] | [13] | [20] | [7] | [8] | [14] | [9] | [15] | [16] | [17] | [10] | [11] | [12]

CC(S)C(C)S (stereo not drawn)
inactive: [1] | [2] | [3] | [4] | [18] | [19] | [13] | [20] | [6] | [7] | [8] | [14] | [9] | [15] | [16] | [17] | [10] | [11] | [12]

O=C(CN1CCNCC1)NC1CCCCC1
inactive: [1] | [2] | [3] | [4] | [5] | [13] | [6] | [9] | [15] | [16] | [17] | [10] | [11] | [12]

CN(C)CCCO[C@@H]1[C@H]2OC(C)(C)O[C@H]2O[C@@H]1C(O)CO (stereo partly drawn)
inactive: [1] | [2] | [3] | [4] | [5] | [13] | [7] | [8] | [14] | [9] | [15] | [16] | [17] | [10] | [11] | [12]

CC(C)C1OCCN1CCOC(=O)NCCCCCCNC(=O)OCCN1CCOC1C(C)C (stereo not drawn)
inactive: [1] | [2] | [3] | [4] | [18] | [19] | [13] | [20] | [6] | [7] | [8] | [14] | [9] | [15] | [16] | [17] | [10] | [11] | [12]

OCC1CCC(CO)CC1 (stereo not drawn)
inactive: [1] | [2] | [3] | [4] | [18] | [19] | [13] | [20] | [6] | [7] | [8] | [9] | [15] | [16] | [17] | [10] | [11] | [12]

CCCCCCCCCOC(=O)CCCCC(=O)OCCCCCCC
inactive: [1] | [2] | [3] | [4] | [5] | [13] | [6] | [9] | [10] | [11] | [12]

O=C1OCCO1
inactive: [1] | [2] | [3] | [4] | [5] | [13] | [8] | [9] | [15] | [16] | [17] | [10] | [11] | [12]
